High-throughput results from PubChem.
Tau FP inhib: inhibitors of human tau fibril formation | P10636 | K18 P301L tau heparin fibrillization, Alexa594 FP, 6 h | Potency, µM (doses to about 57.7 µM), without a hit: at the top dose activity, negative = inhibition, most hits filed as inhibitors | actives 0.39% (n = 280,000) | AID 1468; further: potency means the concentration at half of the fitted maximal effect; nearly all actives have a fitted effect of over 55% in size
Target sequence (P10636 561-689 P618L limits assumed): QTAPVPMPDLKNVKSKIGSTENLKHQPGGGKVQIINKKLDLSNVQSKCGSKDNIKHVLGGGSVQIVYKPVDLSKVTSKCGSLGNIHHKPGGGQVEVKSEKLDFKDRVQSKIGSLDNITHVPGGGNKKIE
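Quantitative HTS format: compounds meet 15 uM recombinant K18 P301L tau and Alexa 594-tau tracer in 100 mM sodium acetate pH 7; 20 uM heparin triggers fibrillization at 37 C over 6 hr; FP gives the signal.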
Tau ThT inhib: inhibitors of human tau fibril formation, thioflavin T binding. P10636. Potency, µM (highest dose often 57.4 µM), inactives show top-dose activity, negative = inhibition, hits mostly inhibitors. actives 2.1% (n = 270,000). recombinant tau K18 P301L, heparin-induced fibrillization, ThT fluorescence; further: potency means the concentration at half of the fitted maximal effect; nearly all actives have a fitted effect of over 55% in size
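Tau K18 P301L fragment (15 uM unlabeled plus 0.24 uM Alexa 594-labeled) in 100 mM sodium acetate pH 7 with compound, fibrillization induced by 20 uM heparin for 6 hr at 37 C. Thioflavin T (30 uM) added, fluorescence read after 1 hr (ex 450, em 510 nm).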
Tau fluor cs: counter-screen for tau fibril formation inhibitors; actives 0.93% (n = 280,000); Potency, µM (titrated, usually from 57.7 µM), without a hit: top-dose activity change, negative = decrease; AID 1463; tau K18 P301L (four-repeat tau fragment) Alexa594 fluorescence, heparin fibrillization; further: potency means the concentration at half of the fitted maximal effect; nearly all actives have a fitted effect of over 55% in size
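Human K18 P301L tau (15 uM unlabeled plus 0.24 uM Alexa 594-labeled, final) in 100 mM sodium acetate pH 7 was mixed with compound and 20 uM heparin and incubated 6 hr at 37 C.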
FBPA coupling cs: coupling enzyme interference in Giardia aldolase counter-screen | coupling enzyme system counterscreen, AmpLite Red fluorescence | activity change, negative = inhibition, % at 58.2 µM, hits read low | actives 0.67% (n = 290,000) | AID 2472; in the data active means activity change below about -30%
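Fluorescence at 525 nm excitation and 598 nm emission measured inhibition of the coupled detection system without aldolase. Compounds (at 57.5 uM final) were preincubated 10 min at room temperature with coupling enzyme reagent before a 20 min substrate/AmpLite Red step.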
JMJD2E inh: inhibitors of human JMJD2E histone demethylase; actives 1.6% (n = 230,000); JMJD2E catalytic domain, FDH-coupled NADH fluorescence (FDH is formaldehyde dehydrogenase); AID 2147; B2RXH2; Potency, µM (doses to about 57.1 µM), for inactives: top-dose activity change, negative = inhibition, most hits filed as inhibitors; active means well fitted inhibition curve with a large enough effect, not every such curve was filed as active; inconclusive means small, poorly fitted or top-dose-only effect, or another doubt; inactive means no such curve, though single readings can be large or run the other way;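 further: potency means the concentration at half of the fitted maximal effect; 0% = wells with enzyme and -100% = buffer wells without enzyme; nearly all actives have a fitted effect of over 50% in size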
Target sequence (B2RXH2 1-337 limits assumed): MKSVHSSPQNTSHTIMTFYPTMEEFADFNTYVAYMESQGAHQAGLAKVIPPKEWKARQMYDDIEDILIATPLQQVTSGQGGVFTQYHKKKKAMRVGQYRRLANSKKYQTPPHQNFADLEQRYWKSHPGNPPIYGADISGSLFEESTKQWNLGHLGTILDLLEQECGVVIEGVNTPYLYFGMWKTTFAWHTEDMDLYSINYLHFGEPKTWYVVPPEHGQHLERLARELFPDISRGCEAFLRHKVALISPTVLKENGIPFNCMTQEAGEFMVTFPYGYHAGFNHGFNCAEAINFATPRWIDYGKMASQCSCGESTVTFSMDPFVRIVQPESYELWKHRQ
* hit, by the source's call; [ ] = dose if it differs, or a comment. Hits are enriched below; roughly 3% of the tested compounds scored in any of these assays. Unless noted, the call rests on the fitted dose curve; in most records, active means well fitted curve in the direction sought with a large enough effect; inconclusive means small, poorly fitted or top-dose-only effect, or another doubt; inactive means no such curve, though single readings can be large; an effect the other way counts as inactive or inconclusive. Unless noted, on the % scale 0 is the no-effect control and ±100 the full control effect.

For CCN(CC)C(=O)c1sc2c(c1C)c(=O)n(Cc1ccccc1)c(=O)n2Cc1c(C)cc(C)cc1C the results were Tau FP inhib -4.1%, Tau ThT inhib -2.7% and Tau fluor cs 4.2%.
Fc1ccc(Nc2c(-c3c[nH]c4ccccc34)nc3ccccn23)cc1 was read as Tau FP inhib -5.0%, Tau ThT inhib -10.7% and Tau fluor cs 7.08µM*[quencher].
`Cc1ccc(S(=O)(=O)c2cn(C)c3cc(N4CCCC(C)C4)c(F)cc3c2=O)c(C)c1` (stereo unspecified) gave Tau FP inhib -10.6%, Tau ThT inhib -6.8% and Tau fluor cs -8.7%.
`COc1ccc(Nc2nnc(-c3cc4c(ccc5ccccc54)oc3=O)s2)cc1` gave Tau FP inhib 3.1%, Tau ThT inhib 5.01µM* and Tau fluor cs inconclusive.
`O=C(Cn1c(-c2ccccc2)noc1=O)Nc1ccc(N2CCCCCC2)cc1` gave Tau FP inhib inconclusive, Tau ThT inhib -13.5%, Tau fluor cs 14.1µM*[quencher], FBPA coupling cs -5.6 and JMJD2E inh -8.7%.
`O=S(=O)(Nc1cccc(F)c1)c1ccc2[nH]c3c(c2c1)CCCCC3` gave Tau FP inhib inconclusive, Tau ThT inhib inconclusive and Tau fluor cs 8.91µM*[quencher].
Screening CCN1CC2=C(OC(N)=C(C#N)C2c2cccs2)/C(=C\c2cccs2)C1 (stereo unspecified) returned Tau FP inhib -13.0%, Tau ThT inhib 14.1µM*, Tau fluor cs inconclusive, FBPA coupling cs 0.4 and JMJD2E inh inconclusive.
Screening COc1ccc(OC)c(/C=C2\SC(=S)N(C(C(=O)O)c3ccccc3)C2=O)c1 (stereo unspecified) returned Tau FP inhib -11.5%, Tau ThT inhib 15.8µM*, Tau fluor cs -15.4%, FBPA coupling cs 32.6 and JMJD2E inh -5.5%.
Cc1nn(-c2ccccn2)c2c1-c1nc(N3CCOCC3)ncc1CC2 was read as Tau FP inhib -2.8%, Tau ThT inhib inconclusive, Tau fluor cs -6.5%, FBPA coupling cs -39.4* and JMJD2E inh inconclusive.
`COc1cc(/C=C(\C#N)c2nc3ccc(C)cc3[nH]2)c([N+](=O)[O-])cc1OC` gave Tau FP inhib 13.1%, Tau ThT inhib 14.1µM*, Tau fluor cs inconclusive, FBPA coupling cs -3.6 and JMJD2E inh 3.9%.
`O=[N+]([O-])c1ccc(Nc2ccccc2)c2nonc12` gave FBPA coupling cs -1.3.
Screening CC(C)(C)N1C(=O)[C@H]2[C@H]3[C@H](O)[C@H](O)C/C(=N/NC(=O)OCc4ccccc4)[C@@H]3CC[C@@H]2C1=O returned Tau FP inhib -0.1%[11.6 µM], Tau ThT inhib -6.8%[11.5 µM], Tau fluor cs 1.9%[11.6 µM] and FBPA coupling cs 0.6.
Screening COc1ccc(N2Nc3n[nH]c(N)c3N2)cc1 returned Tau FP inhib 12.1%, Tau ThT inhib 8.91µM*, Tau fluor cs inconclusive, FBPA coupling cs -3.1 and JMJD2E inh inconclusive.
C/C(Cn1cnc([N+](=O)[O-])n1)=N\NC(=O)c1ccncc1 was read as Tau FP inhib -1.3%, Tau ThT inhib -3.7%, Tau fluor cs 2.3%, FBPA coupling cs -3.7 and JMJD2E inh -1.0%.
For Brc1ccc(-c2csc(-c3c[nH]c4ccccc34)n2)cc1 the results were Tau FP inhib -5.6%, Tau ThT inhib inconclusive, Tau fluor cs inconclusive, FBPA coupling cs 0.2 and JMJD2E inh inconclusive.
`O=C(Cc1ccc(Cl)cc1)NC1CC(=O)N(c2ccc3c(c2)OCCO3)C1` (stereo unspecified) gave Tau FP inhib -4.8%, Tau ThT inhib -0.8% and Tau fluor cs 0.2%.
For CCOc1ccc(C(=O)Nc2ccc3c(c2)OCCO3)cc1Br the results were Tau FP inhib 2.8%, Tau ThT inhib inconclusive and Tau fluor cs 15.8µM*[quencher].
`CC(C)c1ccc(C2CC(=O)N3CN(C)CSC3=C2C#N)cc1` (stereo unspecified) gave Tau FP inhib -16.8%, Tau ThT inhib 28.2µM*, Tau fluor cs -20.5%, FBPA coupling cs -6.4 and JMJD2E inh -19.4%.
`Cc1[nH]n(-c2ccccc2)c(=O)c1N=Nc1nccs1` gave Tau FP inhib 8.1%, Tau ThT inhib 12.6µM*, Tau fluor cs -28.3%, FBPA coupling cs -1.4 and JMJD2E inh inconclusive.
Screening CC1=C(C(=O)OC2CCCC2)C(c2ccccc2C(F)(F)F)CC(=O)N1 (stereo unspecified) returned Tau FP inhib 8.5%, Tau ThT inhib -1.0% and Tau fluor cs -9.1%.
C=CCNC(=O)N1CCc2nc(CCCC)c3c(c2C1)CO[C@@H](C)C3 was read as Tau FP inhib -1.9%[11.6 µM], Tau ThT inhib 3.0%[11.5 µM], Tau fluor cs 1.2%[11.6 µM], FBPA coupling cs 0.2 and JMJD2E inh -4.7%[11.4 µM].
Screening COc1cc(/C=C(/C#N)c2nc(-c3cc4ccccc4oc3=O)cs2)ccc1O returned Tau FP inhib 14.8%, Tau ThT inhib 4.47µM* and Tau fluor cs inconclusive.
`Cc1nc(-c2cccc(NC(=O)Nc3ccc([N+](=O)[O-])cc3)c2)no1` gave Tau FP inhib 12.6µM*, Tau ThT inhib inconclusive and Tau fluor cs 8.91µM*[quencher].
COc1ccc(NC(=O)Cn2c(=O)n(-c3ccccc3)c(=O)c3ccc(C(=O)NCc4ccc5c(c4)OCO5)cc32)cc1 was read as Tau FP inhib inconclusive, Tau ThT inhib 13.0% and Tau fluor cs -11.9%.
`COCCNc1nc2c(c(=O)n(C)c(=O)n2C)n1Cc1c(F)cccc1Cl` gave Tau FP inhib -8.2%, Tau ThT inhib -9.3% and Tau fluor cs -9.1%.
`Cc1ccccc1OCC(=O)Nc1ccc(S(=O)(=O)N(Cc2ccccc2)c2ccccc2)cc1` gave Tau FP inhib inconclusive, Tau ThT inhib 7.6% and Tau fluor cs -22.0%.
Screening COc1ccc(-c2cnnc(N/N=C/c3ccc(O)c(OC)c3)n2)cc1 returned Tau FP inhib 4.4%, Tau ThT inhib 1.78µM*, Tau fluor cs inconclusive, FBPA coupling cs 3.8 and JMJD2E inh 1.0%.
`CCOc1cc(/C=N/NC(=O)c2cccs2)cc([N+](=O)[O-])c1O` gave Tau FP inhib 3.1%, Tau ThT inhib 10µM*, Tau fluor cs inconclusive, FBPA coupling cs 1.0 and JMJD2E inh -15.1%.
Screening C=CCNc1nc(Nc2ccc([N+](=O)[O-])cc2)nc(N2CCCC2)n1 returned Tau FP inhib -14.5%, Tau ThT inhib inconclusive, Tau fluor cs inconclusive, FBPA coupling cs -3.0 and JMJD2E inh -3.8%.
For C=CCOc1c(Cl)cc(CNc2ccc(C)c(Cl)c2)cc1OC the results were Tau FP inhib 7.5%, Tau ThT inhib inconclusive, Tau fluor cs inconclusive, FBPA coupling cs -1.3 and JMJD2E inh -1.6%.
Screening O=S(=O)(Nc1ccc(Cl)cc1)c1cccc(S(=O)(=O)c2ccc(Cl)c(Cl)c2)c1 returned Tau FP inhib 11.2µM*, Tau ThT inhib 9.9% and Tau fluor cs inconclusive.
